# Screening results: PubChem, National Center for Advancing Translational Sciences (NCATS)
# A selection: hits, their analogues and other compounds. The true share with any hit is near 6.2%.
# FMDV antiviral: High Throughput Screening for Foot and Mouth Disease Virus Antivirals | FMDV antiviral cell-based qHTS | Potency, µM (highest dose often 57.9 µM), inactives show at the top dose activity change, negative = inhibition, most hits filed as inhibitors | 1.2% of 410,000 active | AID 1159524, 2015; calls by dose curve; tested in HEK293T cells; further: read-out not given here; potency means the concentration at half of the fitted maximal effect; nearly all actives have a fitted effect of over 45% in size
# Marburg entry inh: qHTS for inhibitors of binding or entry into cells for Marburg Virus. Marburg virus pseudotyped entry inhibition, cell reporter. Potency, µM (series often up to 37.8 µM), without a hit: at the highest dose activity change, negative = inhibition, actives largely listed as inhibitors. 1.8% of 300,000 active. AID 540276, 2011; calls by dose curve; tested in HEK293 cells; further: potency means the concentration at half of the fitted maximal effect
# HCMV antiviral: qHTS Assay for inhibitors of the human cytomegalovirus (HCMV) | HFF cells, HCMV-luciferase reporter, 72 h; hits give low values | AID 1259415, 2018 | 4.5% of 410,000 active | activity change, negative = inhibition, % at 57.5 µM; in the data active means activity change below about -60%; inconclusive means no clear call, values can overlap the other calls; inactive means above about -39%
#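 Inhibition of viral replication was scored as loss of reporter luminescence in HFFs infected with HCMV-luciferase (MOI 1 PFU/cell) for 72 h; compounds tested at 2 doses, normalized to buffer and Salinomycin controls.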
# LASV entry inh: qHTS for Inhibitors of binding or entry into cells for Lassa Virus. Lassa virus pseudotype entry inhibition, cell reporter. Potency, µM (highest dose often 37.9 µM), for inactives: top-dose activity change, negative = inhibition, hits mostly inhibitors. AID 540256, 2011. 1.2% of 300,000 active; calls by dose curve; tested in HEK293 cells; further: potency means the concentration at half of the fitted maximal effect; nearly all actives have a fitted effect of over 50% in size
# The depositor's hits bear a star; ? = inconclusive; . = not tested or not shown; ! = a repeat was not active; [ ] = dose if it differs, or a comment. On the % scale 0 is the no-effect control and ±100 the full control effect.
SMILES,FMDV antiviral,Marburg entry inh,HCMV antiviral,LASV entry inh
CC(C)CCNC(=O)C(c1ccc(O)cc1)N(Cc1cccs1)C(=O)C1COc2ccccc2O1 (stereo not given),?,?,-94*,16µM*
CCN1CCN(C(=O)c2ccc3c(c2)N(Cc2cccc(Cl)c2)C(=O)c2ccccc2S3(=O)=O)CC1,-1%,.,-65*,?
CC(C)C(=O)NCC1CCC2(CCN(Cc3ccc(-c4cccc(Cl)c4)o3)CC2)O1 (stereo not given),21%,.,.,.
COc1ccc(Cl)cc1NC(=O)C1CCN(c2ncnc3c2nc2n3CCCCC2)CC1,?,.,5,8%[46.1 µM]
O=C1N(Cc2ccccc2)c2ccccc2OC1(F)F,-15%,.,-38,.
CCN(CCO)c1ccc(Nc2cc(-c3ccc(-c4ccccc4)cc3)ncn2)cc1,-22%,.,-8,.
Cc1cc(NC(=O)CCS(=O)(=O)c2nc(-c3ccccc3)cc(C(F)(F)F)n2)no1,25µM*,?,-104*,?
CC1=C(C(=O)OCC2CCCCC2)C(c2ccc(F)cc2F)CC(=O)N1 (stereo not given),?,?,-105*,-3%[46.1 µM]
COc1ccccc1-c1ccnc(-n2ncc(C(=O)NC3CCCN(Cc4ccccc4)C3)c2C)n1 (stereo not given),1%,.,.,.
C[C@@H](C(=O)O)c1cccc(C(=O)c2ccccc2)c1,.,-3%,.,.
C=CCOC(=O)N[C@H](c1ccc(-c2ccccc2)cc1)[C@H](C)C=CCC(=O)OC,.,-4%[14.2 µM],.,?
CC1(C(=O)NCc2cccc(C(F)(F)F)c2)CCN1C1Cc2ccccc2C1 (stereo not given),-23%,.,23,.
Cc1ccc(NC(=O)C(CC(C)C)N2Cc3ccccc3C2=O)cc1F (stereo not given),6%,.,-5,13%[46.1 µM]
Cc1oc2ncn(CC(C)C)c(=O)c2c1C(=O)NCCc1ccccc1,-13%,.,28,-5%[46.1 µM]
CC(=O)NCCNc1ncnc2ccc(-c3c(C)noc3C)cc12,11%,.,.,.
CC1(C)C(=O)C=C[C@]2(C)C1CC(=O)[C@]1(C)C2CC[C@@]2(C)C(c3ccoc3)OC(=O)C3O[C@@]321 (stereo not given in full),18µM*,.,.,.
COc1cnc(-c2ccccn2)nc1NC(C)C,10%,11µM*,-101*,?
COCC=CC1=CC2=CC(=O)C(C)(OC(=O)c3cnc4ccccc4n3)C(=O)C2=CN1Cc1ccc(OC)cc1 (stereo not given),.,-2%[14.2 µM],.,.
CC(NC(=O)C1CCN(S(=O)(=O)c2cccc3cccnc23)CC1)c1ccccc1 (stereo not given),-4%,.,15,.
CCNC(=O)N1CCN(CCCC(c2ccc(F)cc2)c2ccc(F)cc2)CC1,?,10µM*,-79*,?
CC(=O)Oc1ccc2c(c1)CCC1C2CC[C@@]2(C)C1CC(OC(C)=O)C2OC(C)=O (stereo not given in full),18%,.,.,.
O=C(Nc1ccc(Cl)cc1)N1CCN(c2ccc3nnc(-c4ccc(F)cc4)n3n2)CC1,-28%,?,-63*!,?
Cn1c(NCc2cccnc2)nc2cc(-c3cccc(C(F)(F)F)c3)sc2c1=O,-29%,.,14,.
N=c1c(C(=O)NCCc2ccccc2)cc2c(=O)n3ccccc3nc2n1CCCN1CCOCC1,-4%,7.1µM*,-17,?
CN1/C(=C\C=C2/SC(=S)NC2=O)C(C)(C)c2ccccc21,?,.,-93*,.
SMILES,FMDV antiviral,Marburg entry inh,HCMV antiviral,LASV entry inh
Cc1ccccc1NC(=O)Cn1cc(S(=O)(=O)N2CCCC2)c(S(=O)(=O)N2CCCC2)c1,-6%,.,-1,18%[46.1 µM]
Cc1ccc(C)c(C(=O)COc2ccc(C)nc2[N+](=O)[O-])c1,0%,?,43,8%
O=C1CN(C(=O)/C=C/c2ccc(Cl)cc2Cl)CCN1,0%,?,13,2%[46.1 µM]
Cc1ccc(S(=O)(=O)N2CC(CO)=CCC2c2ccccc2)cc1 (stereo not given),7%,.,?,.
CCN1C(=O)/C(=C/C=C2\C=CN(CC)c3ccccc32)SC1=S,13µM*,?,-23,21%
O=C(OCCOc1cccc(Cl)c1)c1cc(S(=O)(=O)N2CCCCC2)ccc1N1CCOCC1,?,?,-88*,?
c1ccc2c(c1)C(=NCC1CCCO1)NC2=NCC1CCCO1 (stereo not given),.,-1%,-6,-10%
Cc1nn(-c2ccccc2)c(C)c1/C=N/NC(=O)c1cc(-c2ccccc2)n[nH]1,-26%,?,-95*,?
CCCCOc1ccc(C(C)NC(=O)c2cccc(Nc3nc4ccccc4n4nnnc34)c2)cc1 (stereo not given),-18%,.,-98*,0%[46.1 µM]
O=C(CCCN1C(=O)/C(=C/c2ccccc2Cl)SC1=S)NNC(=O)c1ccc(Cl)cc1Cl,8.9µM*,.,-64*,.
Cc1ccc(NC(=O)c2cc(S(=O)(=O)NCCC3=CCCCC3)ccc2F)cc1,-21%,?,-84*,?
N#Cc1ccc(C(=O)Nc2ccc3ccccc3c2)cc1,30%,?,13,4µM*
COc1ccccc1N(C)S(=O)(=O)c1ccc(C(=O)N(C)Cc2ccc(Cl)s2)cc1,?,?,-22,11µM*
COc1ccc(C(=O)C(CCCCC(CN(C)C)C(=O)c2ccc(OC)cc2)CN(C)C)cc1 (stereo not given),-9%,?,?,?
COc1ccc(Cl)cc1NC(=O)c1nn(C)c2c1CS(=O)(=O)c1ccccc1-2,-6%,.,5,-6%[46.1 µM]
O=C1c2ccccc2C(=O)N1CCc1nc2ccccc2c(=O)n1Cc1ccco1,28µM*,-2%,29,-2%
CC1(C)COCN1S(=O)(=O)c1ccc(C(=O)Nc2nnc(-c3ccc(Cl)s3)o2)cc1,?,6.3µM*,.,?
CCOC(=O)[C@]12Cc3cc(OC)ccc3[C@H]1N(C)C(=O)c1ccccc12,?,.,34,.
C#Cc1cccc(C(=O)N(Cc2cccnc2)CC2CCCN(C3CCCCC3)C2)c1 (stereo not given),-10%,.,-63*,.
CSc1ccc(Cn2c(C)c(C(=O)NCc3cccc(C)c3)sc2=O)cc1,-19%,.,-67*,.
COc1ccc(C(=O)NC(Nc2ccc(C)cc2)C(Cl)(Cl)Cl)cc1 (stereo not given),?,?,-72*,-11%
COc1ccc(C2C=C(c3ccc(Cl)cc3)Nc3nc(-c4ccc(Cl)cc4)nn32)cc1 (stereo not given),?,?,-101*,?
COc1ccc(Nc2cc3[nH]c(-c4ccc(C(=O)N(C)C)cc4)cc3cn2)c(OC)c1,.,.,38,.
O=C(Nc1nccs1)c1ccc([N+](=O)[O-])cc1Cl,0%,.,23,.
COCCCn1c(=N)c(C(=O)NC2CCCC2)cc2c(=O)n3cccc(C)c3nc21,54%,20%[46.1 µM],2,?
COc1cccc(NC(=O)Cn2c(=O)n(-c3ccccc3)c(=O)c3oc4ccccc4c32)c1,-7%,?,-68*,?
CN1C(=S)SC(/[N+]([O-])=C/c2ccc(Cl)cc2)C1(C)C (stereo not given),11%,1%[46.1 µM],-65*,-13%
O=C(Nc1ccc2nc(-c3cccs3)[nH]c2c1)c1cccs1,15%,-8%[46.1 µM],?,18%
CCCC(C)C(=O)Nc1nc(C)c(-c2csc(Nc3ccc(Cl)cc3)n2)s1 (stereo not given),?,.,-80*,.
